Screening results: PubChem BioAssay, several laboratories
PGE2 EP2 inh: inhibitors of human EP2 prostaglandin E2 receptor; P43116; C6 glioma cells expressing human EP2, cAMP TR-FRET; cells stimulated with saturating PGE2; inhibition, % at 25 µM; hit rate 0.52% among 260,000; AID 1422;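 active = percent inhibition above 40 after rounding to a whole number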;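 also: rat C6 glioma host cells with rolipram phosphodiesterase inhibitor present; the protocol text gives 20 µM as final concentration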
EP2 modulator: modulates human prostaglandin E2 receptor EP2 signaling. P43116. EP2-expressing cells, cAMP HTRF FRET, PGE2 co-stimulation. induction, % at 25 µM. hit rate 0.83% among 260,000;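 active = compounds whose cAMP rise, as percent of the full-agonist control response, exceeds 60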;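 also: rat C6 glioma line stably carrying human EP2 under a CMV promoter; the protocol text gives 20 µM as final concentration; 100% = response of wells given 1 µM PGE2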
Furin inhibitor: human furin inhibition; P09958; purified furin, fluorogenic substrate cleavage; inhibition, % at 20 µM or 30 µM; hit rate 0.061% among 220,000; in the data active = inhibition above about 25%
HSV augment: increases HSV replication in cells | HSV replication augmentation in cells, fold increase | maximum fold increase | hit rate 0.005% among 220,000; in the data active = maximum fold increase above about 1.5; tested in PC3 cells
p47phox inh: inhibitors of human p47phox binding. P14598. p47phox/p22phox peptide binding, fluorescence polarization, 2 h. inhibition, % at 24.7 µM. hit rate 0.53% among 220,000;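 active = inhibition above about 30%, limit read from the data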;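 also: 0% = p47phox with labelled peptide and 100% = labelled peptide alone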
Wee1 stabilizer: human Wee1 degradation inhibition, primary screen; P30291; HeLa Luc-Wee1K328M stability, luciferase luminescence; 100% = proteasome inhibitor MG132 effect; reporter increase, % at 5 µM; hit rate 1.2% among 220,000;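 active = activation above the mean of all tested compounds plus 3 SD, set per screening run, cut at about 8.8% in these data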;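 also: cells exposed to compound for 20 h before luminescence read; 0% = DMSO alone and 100% = MG132 at 30 µM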
Target sequence (P30291 whole entry K328M): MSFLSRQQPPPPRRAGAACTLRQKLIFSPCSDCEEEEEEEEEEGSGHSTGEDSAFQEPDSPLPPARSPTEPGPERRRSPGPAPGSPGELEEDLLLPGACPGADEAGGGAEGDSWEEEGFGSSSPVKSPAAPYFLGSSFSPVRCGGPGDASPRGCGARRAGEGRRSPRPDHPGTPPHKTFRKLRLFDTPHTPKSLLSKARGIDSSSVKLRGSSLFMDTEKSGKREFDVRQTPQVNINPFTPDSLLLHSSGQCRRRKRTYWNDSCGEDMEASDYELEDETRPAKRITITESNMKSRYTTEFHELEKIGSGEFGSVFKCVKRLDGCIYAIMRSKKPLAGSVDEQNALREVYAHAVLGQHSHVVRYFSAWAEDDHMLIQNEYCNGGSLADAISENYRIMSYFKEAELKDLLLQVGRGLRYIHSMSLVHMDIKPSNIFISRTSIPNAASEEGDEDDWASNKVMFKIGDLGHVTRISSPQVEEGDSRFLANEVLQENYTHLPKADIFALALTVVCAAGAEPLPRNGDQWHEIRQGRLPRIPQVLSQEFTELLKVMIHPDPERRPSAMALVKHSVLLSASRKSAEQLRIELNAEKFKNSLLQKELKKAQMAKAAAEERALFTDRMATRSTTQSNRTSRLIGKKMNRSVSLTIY
Wee1 stab conf: human Wee1 degradation inhibition, confirmation; hit rate 4% among 1,100; shares compounds with Wee1 stabilizer; activation, % at 5 µM; HeLa Luc-Wee1K328M degradation, luminescence; vehicle 0%, proteasome-blocked wells 100%; in the data active = activation above about 8.9%
Numbers without * were called inactive; i = inactive; / = no result given. Most compounds without a hit are left out; they make up all but 2.8% or so of the library.

SMILES	PGE2 EP2 inh	EP2 modulator	Furin inhibitor	HSV augment	p47phox inh	Wee1 stabilizer	Wee1 stab conf
COc1ccc(/C=C/C(=O)O/N=C(\N)c2ccccc2)cc1OC	9	-6	3	i	6	17*	0
Cc1ccccc1NC(=O)NC(N)=O	3	10	-29	i	-2	14*	-2
Oc1cccc(/C=N/N(Cc2ccccc2)c2ccccc2)c1	20	52	2	i	-28	1	/
COc1cc(C=C2C(=O)OC(C)(C)OC2=O)ccc1OCC(=O)Nc1ccccc1	-1	-26	-7	i	8	15*	3
CCOc1cccc(N(C(=O)Cc2cccs2)C(C(=O)NC2CCCCC2)c2cccn2C)c1 (centres undefined)	12	56	-22	i	0	11*	9.6*
O=C(COc1ccc(C(=O)c2ccc(F)cc2)cc1)NCc1ccc(F)cc1	12	-5	-22	i	-9	11*	14*
CC(C)COc1ccc(C(=O)Nc2ccc([N+](=O)[O-])cc2)cc1	4	-11	-26	i	-15	-4	/
O=S(=O)(NCc1cccnc1)c1cccn1-c1ncc(C(F)(F)F)cc1Cl	4	-55	-4	i	-5	-1	/
O=C(Nc1ccccc1Cl)Nc1ccccc1Cl	3	-31	-11	i	3	-1	/
Cn1c(=O)c(C(=O)Nc2cccc(Cl)c2)c(O)c2ccccc21	4	-16	/	/	/	/	/
CC(C)C(=O)N1CCN(c2ccc(NC(=O)c3cccc(F)c3)cc2)CC1	10	-28	/	/	/	/	/
Cc1cc(C)nc(NS(=O)(=O)c2ccc(N/C=C/C(=O)c3ccc(Cl)cc3)cc2)n1	6	-44	-3	i	-9	14*	0
COc1ccccc1N1CCN(C2=Nc3cccc4cccc2c34)CC1	8	-74	3	i	-5	15*	2
C=CCNC(=O)/C(C#N)=C/c1ccccc1Cl	4	-24	-9	i	1	-1	/
CCc1cc2cc(C)cc(C)c2nc1SCC(=O)Nc1nonc1C	8	14	/	/	/	/	/
O=C(O)CCCn1cc(NC(=O)c2ccc(Br)o2)cn1	5	4	-22	i	-2	-2	/
COC(=O)Cn1c(=O)c(C)nc2ccccc21	8	20	-16	i	-6	13*	-4
COCCn1c(SCC(=O)Nc2ccc(F)cc2)nc2c(oc3ccccc32)c1=O	6	-5	-18	i	9	11*	-2
O=C(NCC1CCCO1)C(c1cccnc1)N(C(=O)Cc1cccs1)c1ccccc1 (centres undefined)	/	31	-19	i	-16	17*	1
Cc1ccc(CNC(=O)C(NS(=O)(=O)c2ccc3nc(C)sc3c2)C(C)C)cc1 (centres undefined)	11	7	-7	i	0	2	/
O=C(Cn1cnc2c(nnn2-c2ccccc2)c1=O)NCc1ccc(F)cc1	12	-13	-21	i	0	0	/
CC(C)NC(=O)C1CCCN1C(=O)Nc1ccccc1F (centres undefined)	10	6	/	/	/	/	/
On1onc2c3cc(-c4ccccc4)nc3ccc21	/	-54	-23	/	1	39*	30*
CCc1nn(CC(=O)NCc2ccc(C)o2)c(=O)c2cc3ccsc3n12	/	-28	/	/	/	/	/
CCc1nn(CC(=O)NC(C)c2ccccn2)c(=O)c2cc3occc3n12 (centres undefined)	/	26	/	/	/	/	/
SMILES	PGE2 EP2 inh	EP2 modulator	Furin inhibitor	HSV augment	p47phox inh	Wee1 stabilizer	Wee1 stab conf
Oc1ccc(-c2nc3cnccn3c2NCc2ccccc2)cc1O	9	-49	/	/	/	/	/
COCCCNS(=O)(=O)c1ccc2c(c1)NC(=O)C(C)(C)O2	6	-14	/	/	/	/	/
COc1ccccc1N1CCN(C(=O)c2ccc(S(=O)(=O)N3CCCCCC3)cc2)CC1	6	-36	1	i	3	11*	0
O=C(CN1CCC(c2ccc3c(c2)OCO3)CC1)NCc1cccs1	/	-83	/	/	/	/	/
C=CCNC(=S)N1CCN(S(=O)(=O)c2ccc(C)cc2)CC1	8	-15	-11	i	4	17*	3
COc1ccc(N(CC(=O)Nc2ccc(S(=O)(=O)N3CCCCC3)cc2)S(C)(=O)=O)cc1OC	9	-19	-19	i	-8	24*	0
O=C(Cc1csc(-c2ccccc2)n1)NCc1ccc(F)cc1	7	-8	-10	i	-4	-3	/
NC(=O)Nc1ccc(C(=O)OCC(=O)Nc2ccc(Cl)cn2)cc1	20	-23	-12	i	-14	2	/
